Measured values: PubChem BioAssay (NCATS)

assay: qHTS profiling of the MIPE4 collection as inhibitors of Plasmodium falciparum (3D7) proliferation (AID 743344);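 note: scaled between DMSO vehicle wells and 0.29 µM artemisinin as full inhibition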; details: P. falciparum 3D7 in erythrocytes, SYBR Green DNA fluorescence, 72 h; at 9.64 µM (top of the series)
From the text: Plasmodium falciparum is a virulent malarial parasite that kills 1-2 million people worldwide each year. Transmitted by mosquitoes, the sporozoite form of the parasite enters the blood stream to infect hepatocytes, where they become merozoites that infect red blood cells (erythrocytes). Within erythrocytes, merozoites begin a […] cycle of growth and division, after which the parasite is released to infect new red blood cells. Gametocytes, which form within erythrocytes as well, circulate in the bloodstream and are ingested by the mosquito, thereby completing the life cycle. To profile malarial isolates for differential chemical responses and to identify inhibitors of malarial growth, an assay that measures P. falciparum growth and replication within erythrocytes was employed. This assay uses a DNA binding fluorescent dye (SYBR Green) to detect parasite DNA following cell lysis. Because mature erythrocytes lack DNA, only Plasmodium-derived DNA is detected.
The SYBR Green viability assay was adapted from a method described previously (Plouffe et al., 2008). For screening 3 ul culture medium was dispensed into 1536 well black clear bottom plates (Aurora Biotechnologies) using a Multidrop Combi (Thermo Fisher Scientific Inc.), 23 nL compounds in DMSO were added by a pin tool (Kalypsys), and 5 ul of erythrocytes infected with P. falciparum (0.3% parasitemia, 2.5% hematocrit final concentration) were added. The plates were incubated at 37 C in a humidified incubator in 5% CO2 for 72 h, and 2 ul lysis buffer (20 mM Tris HCl, 10 mM EDTA, 0.16% saponin, 1.6% triton X, 10X SYBR Green I supplied as 10,000X […] by Invitrogen) was added to each well. The plates were mixed for 25 sec with gentle shaking and incubated overnight at room temperature in the dark. The following morning, fluorescence intensity at 485(14) nm excitation and 535(25) nm emission wavelengths was measured on an EnVision (Perkin Elmer) plate reader. Plate reads were normalized relative to the control inhibitor (0.29 uM artemisinin) and vehicle (DMSO) wells present on each plate and then corrected by an algorithm using vehicle-only control plates at the beginning and end of the compound plate stack.

Structure (SMILES)	parasite growth, % of DMSO control
C[C@H]1C[C@@H]2[C@@H]([C@@H](O)C[C@@]3(C)[C@H]2CC[C@]3(O)C(=O)CO)[C@@]2(C)C=CC(=O)C=C12	78.1%

same assay, conditions: P. falciparum 3D7 in erythrocytes, SYBR Green DNA fluorescence, 72 h; at 28.5 µM

Structure (SMILES)	parasite growth, % of DMSO control
C[C@H]1C[C@@H]2[C@@H]([C@@H](O)C[C@@]3(C)[C@H]2CC[C@]3(O)C(=O)CO)[C@@]2(C)C=CC(=O)C=C12	59.3%

same assay, conditions: P. falciparum 3D7 in erythrocytes, SYBR Green DNA fluorescence, 72 h; at 28.5 µM unless noted

Structure (SMILES)	parasite growth, % of DMSO control
OCCCNc1cc(-c2ccnc(Nc3cccc(Cl)c3)n2)ccn1	5.7%
CCC(=C(c1ccccc1)c1ccc(OCCN(C)C)cc1)c1ccccc1	53.1%
CC(C)CC(=O)Nc1n[nH]c2c1CN(C(=O)C1CCN(C)CC1)C2(C)C	5.43%
CC[C@H](CO)Nc1nc(NCc2ccccc2)c2ncn(C(C)C)c2n1	20%
CCNC(=O)Nc1ccc2ncc(Nc3ccc(C)cc3)nc2n1	19.5%
Cc1cn(-c2cc(NC(=O)c3ccc(C)c(Nc4nccc(-c5cccnc5)n4)c3)cc(C(F)(F)F)c2)cn1	6.31%
Cc1cn2c(-c3cn[nH]c3)cnc2c(Nc2ccc(C(=O)N3CCNCC3)cc2F)n1	5.87%
CN1CCN(c2cc(C(=O)Nc3ccc4c(c3)-c3c(c(C(N)=O)nn3-c3ccc(F)cc3)CC4)c(Cl)cn2)CC1	4.93%
Cc1ccc(CN2CCNCC2)cc1NC(=O)CNc1ccc(F)c(F)c1	55.3%
CC(C)c1cnn2c(NCc3ccccc3)cc(N[C@@H](CO)[C@H](O)CO)nc12	21.9%
N#CCNC(=O)c1ccc(-c2ccnc(Nc3ccc(N4CCOCC4)cc3)n2)cc1	4.16%
CC1(C)CCC(c2ccc(Cl)cc2)=C(CN2CCN(c3ccc(C(=O)NS(=O)(=O)c4ccc(N[C@H](CCN5CCOCC5)CSc5ccccc5)c(S(=O)(=O)C(F)(F)F)c4)cc3)CC2)C1	17.1%
COc1ccc(C=Cc2cc(OC)c(OC)c(OC)c2)cc1O	36%
Cc1nc2cnc3ccc(C#Cc4cccnc4)cc3c2n1-c1ccc(C(C)(C)C#N)cc1	4.38%
Cc1ccc(S(=O)(=O)Nc2cc(Cl)ccc2C(=O)Nc2nc(-c3ccccc3)cs2)cc1	64.3%
O=C(O)CO.[NH2-].[NH2-].[Pt+2]	92.3%
Cn1cc(-c2[nH]c3cc(NC(=O)[C@H](N)C4CCCCC4)cc4c3c2C=NNC4=O)cn1	3.34%
CCCCc1nc2cc(C=CC(=O)NO)ccc2n1CCN(CC)CC	4.71%
COc1cc2c(cc1-c1c(C)noc1C)ncc1[nH]c(=O)n([C@H](C)c3ccccn3)c12	67.1%
C=C1C(=CC=C2CCCC3(C)[C@@H]([C@H](C)C=CC=CC(O)(CC)CC)CC[C@@H]23)C[C@@H](O)C[C@@H]1O (stereo partly specified)	17.5%

Structure (SMILES)	parasite growth, % of DMSO control
O=C(O)c1ccc2cc(-c3ccc(O)c(C45CC6CC(CC(C6)C4)C5)c3)ccc2c1	13.5%
Cc1c(Cn2c(C)nc3c(C(=O)O)cc(N4CCOCC4)cc32)cccc1C(F)(F)F	72.5%
COc1ccc(C(=O)CC2(O)C(=O)Nc3c(Cl)ccc(Cl)c32)cc1 (stereo unspecified)	74.3%
C[C@]12CC[C@H](O)CC1=CCC1C2CC[C@]2(C)C(n3cnc4ccccc43)=CCC12 (stereo partly specified)	6.89%
Cc1cc(Nc2cc(NC(=O)c3c(Cl)cccc3Cl)ccn2)nc(N)n1	5.6%
CCCCCN(CCC12CC3CC(CC(C3)C1)C2)C(=O)NCCCc1ccncc1	6.26%
COc1cc(C)c(Sc2cnc(NC(=O)c3ccc(CNC(C)C(C)C)cc3)s2)cc1C(=O)N1CCN(C(C)=O)CC1 (stereo unspecified)	16.2%
COc1ccc(-n2nc(C(N)=O)c3c2C(=O)N(c2ccc(N4CCCCC4=O)cc2)CC3)cc1	53.4%
Cc1ccc(C(N)=O)cc1Nc1nccc(-c2cn(C(C)C)c3cnccc23)n1	5.53%
COc1cc(OC2CCN(C)CC2)ccc1Nc1ncc2c(n1)n(C1CCCC1)c(=O)n2C	9.89%
CNC(=O)CN1CCC(Oc2cc3c(Nc4cccc(Cl)c4F)ncnc3cc2OC)CC1	11.2%
CC(C)(C)OC(=O)Nc1ccc(-c2cc(C(=O)NCCCCCCC(=O)NO)no2)cc1	4.81%
Cc1cc(Nc2ncnc3ccc(-c4ccc(CNCCS(C)(=O)=O)o4)cc23)ccc1Oc1ccn2ncnc2c1	5.93%
COc1cc2c(NC3CCN(C(C)C)CC3)nc(C3CCCCC3)nc2cc1OCCCN1CCCC1	5.09%
CN[C@H]1CCc2cc(OC)c(OC)c(OC)c2-c2ccc(OC)c(=O)cc21	67.4%
NCC(=O)Nc1ccc(-n2nc(C(F)(F)F)cc2-c2ccc3c(ccc4ccccc43)c2)cc1	5.62%
O=C(Nc1ncc(-c2cc(C(F)F)nn2-c2c(Cl)cccc2Cl)s1)C1CC1	10.3%
CCCCN1CCC(CNC(=O)c2c3n(c4ccccc24)CCCO3)CC1	25.9%
c1cc(-c2cnn3cc(-c4ccc(OCCN5CCCCC5)cc4)cnc23)ccn1	4.66%
